Screens from PubChem BioAssay.
Rows were chosen to be rich in hits. Some 0.53% of all compounds tested hit in one or more screens of this group.
BRCT PPI green: inhibitors of human BRCA1 BRCT-phosphoprotein interaction (green fluorophore) | BRCA1 BRCT-phosphopeptide binding, green fluorescence polarization | 75,000 compounds, 0.05% hits | AID 875 | Potency, µM (doses to about 76.9 µM), without a hit: at the highest dose activity change, negative = inhibition, most hits filed as inhibitors | P38398;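 further: potency means the concentration at half of the fitted maximal effect; plate controls were peptide without protein for full effect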
Target sequence (P38398 whole entry, looked up): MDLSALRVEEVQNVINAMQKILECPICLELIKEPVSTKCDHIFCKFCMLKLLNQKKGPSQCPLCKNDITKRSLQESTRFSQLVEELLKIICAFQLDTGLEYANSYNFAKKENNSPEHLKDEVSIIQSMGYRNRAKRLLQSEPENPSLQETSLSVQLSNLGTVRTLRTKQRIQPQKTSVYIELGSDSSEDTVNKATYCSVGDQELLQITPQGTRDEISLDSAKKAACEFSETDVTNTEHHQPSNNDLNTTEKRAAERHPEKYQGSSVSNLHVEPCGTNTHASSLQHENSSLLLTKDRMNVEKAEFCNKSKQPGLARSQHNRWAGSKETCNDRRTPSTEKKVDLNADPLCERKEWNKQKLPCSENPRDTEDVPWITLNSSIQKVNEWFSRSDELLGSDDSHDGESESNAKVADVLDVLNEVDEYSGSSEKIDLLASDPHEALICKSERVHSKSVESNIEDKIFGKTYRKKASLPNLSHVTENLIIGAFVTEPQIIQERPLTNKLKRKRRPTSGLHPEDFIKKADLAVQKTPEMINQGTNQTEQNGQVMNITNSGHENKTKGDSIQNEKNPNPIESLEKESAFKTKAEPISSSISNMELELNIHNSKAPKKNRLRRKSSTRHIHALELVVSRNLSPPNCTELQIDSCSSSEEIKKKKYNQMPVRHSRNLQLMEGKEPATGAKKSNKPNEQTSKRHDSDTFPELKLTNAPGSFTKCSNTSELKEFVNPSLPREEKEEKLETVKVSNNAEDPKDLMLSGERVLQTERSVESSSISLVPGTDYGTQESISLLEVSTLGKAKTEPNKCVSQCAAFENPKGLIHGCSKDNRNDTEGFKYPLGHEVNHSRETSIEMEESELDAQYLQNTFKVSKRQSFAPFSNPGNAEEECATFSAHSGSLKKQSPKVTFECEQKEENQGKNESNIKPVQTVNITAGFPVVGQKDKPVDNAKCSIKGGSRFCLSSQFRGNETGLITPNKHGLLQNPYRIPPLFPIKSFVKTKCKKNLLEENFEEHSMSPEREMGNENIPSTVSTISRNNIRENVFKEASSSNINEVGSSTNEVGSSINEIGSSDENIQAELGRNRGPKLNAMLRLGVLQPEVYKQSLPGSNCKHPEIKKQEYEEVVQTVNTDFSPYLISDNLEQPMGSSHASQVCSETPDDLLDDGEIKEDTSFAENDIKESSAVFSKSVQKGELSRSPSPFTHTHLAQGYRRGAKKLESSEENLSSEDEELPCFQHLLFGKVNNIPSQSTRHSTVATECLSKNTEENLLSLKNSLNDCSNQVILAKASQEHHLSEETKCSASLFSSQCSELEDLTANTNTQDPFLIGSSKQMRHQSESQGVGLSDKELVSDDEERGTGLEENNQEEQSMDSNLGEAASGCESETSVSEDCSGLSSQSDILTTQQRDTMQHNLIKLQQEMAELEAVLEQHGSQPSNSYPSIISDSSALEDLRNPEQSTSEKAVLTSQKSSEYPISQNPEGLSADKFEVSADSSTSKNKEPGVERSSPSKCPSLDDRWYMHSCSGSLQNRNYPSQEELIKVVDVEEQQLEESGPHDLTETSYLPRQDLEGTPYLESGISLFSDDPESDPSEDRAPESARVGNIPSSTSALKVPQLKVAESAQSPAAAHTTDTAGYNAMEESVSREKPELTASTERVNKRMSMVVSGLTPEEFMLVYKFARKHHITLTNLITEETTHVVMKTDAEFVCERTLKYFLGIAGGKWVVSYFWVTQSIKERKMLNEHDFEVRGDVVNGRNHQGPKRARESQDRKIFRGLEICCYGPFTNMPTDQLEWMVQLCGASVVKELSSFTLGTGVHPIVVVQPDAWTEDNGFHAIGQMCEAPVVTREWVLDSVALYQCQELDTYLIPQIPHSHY
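Compounds were incubated for 12 min at room temperature with a complex of 100 nM fluorescein-tagged pBACH1 decapeptide and 250 nM His-tagged BRCT protein. Buffer was phosphate pH 7.3 with EDTA, DTT and Tween 20. Disruption of binding lowers the polarization signal.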
TsaE inh: displaces an ADP probe from E. coli YjeE (TsaE); Potency, µM; purified YjeE enzyme, qHTS inhibition assay; AID 605; P0AF67; 71,000 compounds, 0.05% hits
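Purified YjeE (10 uM) with BODIPY Texas Red-labeled ADP probe (2 uM); compounds pin-transferred, 15 min at room temperature. Binding inhibition read as decreased fluorescence polarization; ADP titration as control.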
DNA Pol III inh: DNA polymerase III holoenzyme inhibition; 71,000 compounds, 0.25% hits; reconstituted DNA polymerase III holoenzyme replication, biochemical; AID 603; Potency, µM (titrated, usually from 57.1 µM), for the others: at the highest dose activity change, negative = inhibition; further: potency means the concentration at half of the fitted maximal effect; on the % scale 0 is the no-effect control and ±100 the full control effect
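Reconstituted *E. coli* holoenzyme (0.35 nM Pol III, 1 nM beta, 154 nM SSB, 2 nM primase) was preincubated with compound for 15 min at RT. Synthesis on 1.4 nM ssM13Gori ran 35 min, then was stopped with PicoGreen/EDTA and read as dsDNA fluorescence.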
Hsp90 Hop PPI: changes Hsp90-Hop TPR2A binding signal, up or down. AlphaScreen TPR2A-His6 binding biotin-Hsp90 C-terminal peptide. Potency, µM (top dose mostly 57 µM), for the others: top-dose activity change, negative = inhibition. 71,000 compounds, 0.44% hits. AID 595; active means well fitted curve in either direction with a large enough effect; inconclusive means small, poorly fitted or top-dose-only effect, or another doubt; further: potency means the concentration at half of the fitted maximal effect; on the % scale 0 is the no-effect control and ±100 the full control effect
BRCT PPI red: disrupts BRCA1 BRCT binding to phosphoprotein, red fluorophore readout; P38398; BRCT-phosphopeptide binding, red fluorescence polarization; Potency, µM (titrated, usually from 76.9 µM), inactives show at the top dose activity change, negative = inhibition, actives largely listed as inhibitors; 75,000 compounds, 0.03% hits; AID 892; further: on the % scale 0 is the no-effect control and ±100 the full control effect
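Fluorescence polarization: 100 nM His-tagged BRCA1 BRCT with 100 nM TAMRA-labelled phospho-BACH1 decapeptide, phosphate buffer pH 7.3 with 150 mM NaCl, DTT, 0.01% Tween 20; 12 min RT. Binding inhibition seen as FP decrease.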
The depositor's hits bear a star; i = inactive; u = inconclusive; x = no result shown; ! = not active in a repeat; [ ] = dose if it differs, or a comment. Unless noted, the call rests on the fitted dose curve; in most records, active means well fitted curve in the direction sought with a large enough effect; inconclusive means small, poorly fitted or top-dose-only effect, or another doubt; inactive means no such curve, though single readings can be large; an effect the other way counts as inactive or inconclusive.

SMILES	BRCT PPI green	TsaE inh	DNA Pol III inh	Hsp90 Hop PPI	BRCT PPI red
O=C(O)c1ccc(Cl)c2c1C1C=CCC1C(c1ccccn1)N2 (configuration not stated)	31.6µM*	39.8µM*	u	u	31.6µM*
CSc1ncnc2nc[nH]c12	-0.9%	i	-2.1%	-2.2%	-1.6%
CCc1cccc2c3c([nH]c12)[C@](CC)(CC(=O)O)OCC3	x	i	-4.3%	-10.9%	x
C[C@@H]1C[C@@H]2[C@H]3CCC4=CC(=O)C=C[C@]4(C)[C@]3(Cl)[C@@H](O)C[C@@]2(C)[C@@]1(O)C(=O)CO	-0.9%	i	-4.0%	-12.0%	-1.0%
O=C1c2c(O)ccc(O)c2C(=O)c2c(NCCNCCO)ccc(NCCNCCO)c21	-1.5%[3.08 µM]	79.4µM*!	1µM*	15.8µM*!	-4.7%
Cc1ccc(C(=O)Nc2ccc(S(=O)(=O)O)c3cc(S(=O)(=O)O)cc(S(=O)(=O)O)c23)cc1NC(=O)c1cccc(NC(=O)Nc2cccc(C(=O)Nc3cc(C(=O)Nc4ccc(S(=O)(=O)O)c5cc(S(=O)(=O)O)cc(S(=O)(=O)O)c45)ccc3C)c2)c1	2.0%	i	31.6µM*	u	51.0%
O=C(c1cc2ncc(Br)cn2n1)N1CCN(C(=O)c2ccco2)CC1	-1.9%	i	25.1µM*	-1.4%	-3.8%
C1=CC2c3ccccc3NC(c3ccncc3)C2C1 (configuration not stated)	-1.5%	i	-1.5%	u	-0.4%
Nc1nc(N)c2nc(CNc3ccc(C(=O)N[C@H](CCC(=O)O)C(=O)O)cc3)cnc2n1	-1.3%	i	-6.5%	-3.5%	0.7%
O=C1C2C3C=CC(C3)C2C(=O)N1c1ncn[nH]1 (configuration not stated)	-0.5%	i	12.6µM*	-4.6%	-0.2%
CCN(CC)c1ccc2c(c1)CCCN2	-4.4%	i	-5.0%	15.8µM*	0.7%
COc1cccc2c1C(=O)c1c(O)c3c(c(O)c1C2=O)C[C@@](O)(C(C)=O)C[C@@H]3O[C@H]1C[C@H](N)[C@H](O)[C@H](C)O1	9.1%	i	0.158µM*	u	15.8µM*
COc1ccc2nc3c(cc2c1)c(NC(=O)c1cccs1)nn3CC(C)C	-1.3%	i	2.0%	25.1µM*	-0.5%
Oc1ccc([C@@H]2CNCc3sccc32)cc1O	-1.8%	i	-2.6%	-25.2%	0.7%
CCSc1nnc(NC(=O)c2ccccn2)s1	-0.4%	i	-7.4%	7.94µM*	0.4%
Cc1ccc2nc(-c3ccc(N)cc3)sc2c1S(=O)(=O)O	13.8%	i	u	-2.0%	0.5%
Cc1cc(C)c(C#N)c(SCC(=O)CC(=O)OC(C)C)n1	-2.8%	i	-7.0%	3.2%	-0.2%
CC(=O)OC[C@@H]1O[C@@H](Oc2cc(OC(C)=O)c3c(=O)cc(-c4ccc(OC(C)=O)c(OC(C)=O)c4)oc3c2)[C@H](OC(C)=O)[C@H](OC(C)=O)[C@@H]1OC(C)=O	x	i	-4.1%	u	x
COc1cccc2c1C(=O)c1c(O)c3c(c(O)c1C2=O)C[C@](O)(C(=O)CO)C[C@@H]3O[C@H]1C[C@H](N)[C@@H](O)[C@H](C)O1	x	i	3.2%[11.4 µM]	-3.4%[11 µM]	x
Cc1nc(N=Nc2cc(S(=O)(=O)O)c3cc([N+](=O)[O-])cc(S(=O)(=O)O)c3c2)c(COP(=O)(O)O)c(C=O)c1O	u	i	31.6µM*	-23.0%	-27.4%
COc1ccc(NC(=O)c2cnn3c(C(F)(F)F)cc(-c4ccco4)nc23)cc1OC	-8.2%	i	1µM*	-11.1%[11 µM]	-1.4%
Clc1ccc(-c2ccc(-c3nn4c(-c5ccco5)nnc4s3)o2)cc1	-2.2%	i	-10.9%	-17.4%	-8.2%
Cc1cccc(NC(=O)Nc2ccc(C#N)cc2)n1	-4.1%	i	25.1µM*	-1.9%	-1.3%
O=C(Nc1ccc2c(c1)OCO2)c1cnn2c(C(F)(F)F)cc(-c3ccco3)nc12	-0.5%	i	-2.0%	-4.3%	0.9%
CCOc1ccc2nc3cc(N=Nc4ccc(N)nc4N)ccc3c(N)c2c1	-5.8%[15.4 µM]	i	3.16µM*	-17.6%[11 µM]	-3.5%[15.4 µM]
SMILES	BRCT PPI green	TsaE inh	DNA Pol III inh	Hsp90 Hop PPI	BRCT PPI red
c1ccc(/C(=N/Nc2nc3ccccc3s2)c2ccccn2)cc1	-1.4%[15.4 µM]	i	-6.8%[11.4 µM]	-26.6%[11 µM]	1.2%[15.4 µM]
CC[C@]1(O)C[C@H]2CN(CCc3c([nH]c4ccccc34)[C@](C(=O)OC)(c3cc4c(cc3OC)N(C=O)[C@H]3[C@@](O)(C(=O)OC)[C@H](OC(C)=O)[C@@]5(CC)C=CCN6CC[C@]43[C@H]65)C2)C1	-4.1%	i	-7.6%	-5.7%	-2.5%
O=C(NCCCn1ccnc1)C(F)(F)C(F)(F)C(=O)NCCCn1ccnc1	-0.3%	i	-4.6%	25.1µM*	-2.2%
CCn1nc(NC(=O)c2ccncc2)c2cc3ccccc3nc21	-2.9%	i	0.2%	0.2%	-0.9%
COCCN(CCOC)c1nc(C)nc2c1nc(-c1ccccc1)n2CCCN1CCCCC1C (configuration not stated)	-1.2%	i	7.1%	-2.3%	0.3%
O=c1cc(-c2cccc(O)c2)oc2c(O)c(O)ccc12	0.2%	i	u	-26.0%	1.0%
Brc1ccc(-c2nn3c(-c4ccco4)nnc3s2)o1	-11.4%	i	25.1µM*	-9.5%	-10.6%
O=C(O)c1cccnc1C(=O)O	-3.9%	i	-0.7%	3.16µM*	-1.7%
O=C(NCc1cccs1)c1cccnc1C(=O)O	-2.0%	i	5.4%	-21.0%	-1.2%
O=Nc1c(-c2c(O)[nH]c3ccccc23)[nH]c2ccccc12	1.5%	i	-14.3%	12.6µM*!	2.6%
c1ccc(-c2cccc(-c3ccccn3)n2)nc1	-0.5%	i	1.5%	3.16µM*	1.0%
CC(=O)c1cccc(NC(=O)c2ccc(N(C)S(C)(=O)=O)cc2)c1	-1.8%	i	-3.2%	-15.3%	-0.7%
O=C(O)CCc1c2ccc(=O)c(O)c-2oc2c(O)c(O)ccc12	u	i	0.0794µM*	u	u
Cc1onc(-c2c(Cl)cccc2Cl)c1C(=O)N[C@H]1C(=O)N2[C@H]1SC(C)(C)[C@H]2C(=O)O	-6.7%[34.4 µM]	i	-3.1%[25.6 µM]	-0.8%[26 µM]	-1.2%[34.4 µM]
Cc1cc(C)c(C#N)c(SCC(=O)OC2CCCCC2)n1	1.9%	i	3.1%	31.6µM*	-2.1%
O=NC1=C(c2c(O)[nH]c3ccccc23)CCCC1	-0.2%	i	-5.9%	2.8%	-0.9%
CC(C)n1c2ccccc2c2nc3ccccc3nc21	-0.8%	i	-3.4%	31.6µM*	-2.3%
COc1cc(/C=C\C(=O)N2CCCCC2=O)cc(OC)c1OC	x	i	-3.1%	-0.3%	x
CC#C[C@@]1(O)CC[C@@H]2[C@@H]3CCC4=CC(=O)CCC4=C3[C@@H](c3ccc(N(C)C)cc3)C[C@]21C	x	i	-1.9%	u	x
CCC[C@@H]1O[C@@H]2C[C@@H]3[C@@H]4CCC5=CC(=O)C=C[C@@]5(C)[C@H]4[C@H](O)C[C@@]3(C)[C@@]2(C(=O)CO)O1	x	i	-6.9%	-2.3%	x
